Source: PubChem BioAssay (NCI)
This is part of a sample that, as a whole, favours compounds with a hit. Of some 83,000 tested, about 20% had one in any assay.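 Single-dose data. Exposure time 48 hours. Values below 10 considered active.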 Active and inactive are the calls of the source.

Each compound was assayed on OVCAR-3 ovarian (assay: NCI-60 one-dose screen, 48 h (100 = growth as untreated, 0 = no growth, -100 = all killed)). Settings: 10 µM unless noted.

Row | SMILES | growth
1 | Cn1c(=O)c2[nH]c(SC/C(=N/O)c3ccc(Br)cc3)nc2n(C)c1=O | 11.8% (inactive)
2 | Cc1c2ncccc2nc2[nH]c3ccc(OCCN(C)C)cc3c12 | 51.4% (inactive)
3 | COc1ccc(-c2cc(C(=O)N3N=C(c4ccc(N)cc4)CC3c3ccc(Cl)cc3)c3ccccc3n2)cc1 (centres undefined) | 3.86% (active)
4 | Cc1oc(-c2ccc(Cl)cc2)nc1C1=NN(C(=O)c2ccncc2)C(c2ccccc2)C1 (centres undefined) | 92.4% (inactive)
5 | Nc1cc(C(=O)O)cc(-n2c(O)c(C=C3N=c4ccccc4=N3)sc2=S)c1 | 106% (inactive)
6 | Nc1ncnc2c1N=C(c1ccc(F)cc1)CC(c1cccc(Nc3ccnc4cc(Cl)ccc34)c1)N2 (centres undefined) | 88.9% (inactive)
7 | CCNC(=O)N1CCc2c(Br)c3c(c(OC)c2C1Cc1ccc(OC)cc1)OCO3 (centres undefined) | 7.18% (active)
8 | Nc1nc2ccccc2c2c(=O)c3cc(Cl)ccc3sc12 | -22.8% (active)
9 | Cc1ccc(S(=O)(=O)c2nc(-c3ccccc3)oc2SCC(N)=O)cc1 | 94.9% (inactive)
10 | CCCN(CCSSCCNc1nc(N(C)O)nc(N(C)O)n1)c1nc(N(C)O)nc(N(C)O)n1 | 51.6% (inactive)
11 | COc1cc(C=C2C(=O)NC(=S)NC2=O)cc(CN2CCCC2)c1O | 111% (inactive)
12 | Cc1cc(C)c2c(c1)N(C)c1ncnc(-n3c(C)nc4cc(C)ccc43)c1CC2C (centres undefined) | 21.5% (inactive)
13 | COC1/C=C/OC2(C)Oc3c(C)c(O)c4c(O)c(c(/C=N/N(c5ccccc5)c5ccccc5)c(O)c4c3C2=O)NC(=O)C(C)=C/C=C/C(C)C(O)C(C)C(O)C(C)C(OC(C)=O)C1C (centres undefined) | 59.1% (inactive)
14 | CN(C)Cc1cc(C(C)(C)C)cc(Br)c1O | 114% (inactive)
15 | COC(=O)c1ccc2c(c1)c1c(C)c3cnccc3c(C)c1n2C | -26% (active)
16 | CN(C)CCCn1c2c(c3cnccc3c1=O)C(=O)c1ccccc1-2 | -11.8% (active)
17 | O=C(NNc1nc2cc(F)ccc2n2c(CN3CCOCC3)ccc12)c1ccccc1 | -8.34% (active)
18 | CCOC(=O)C/C(=N\Nc1cc(=O)[nH]c2ccc(OC)cc12)C(=O)OCC | 109% (inactive)
19 | COc1ccc(/C=C(/C(=O)N2CCNCC2)c2cc(OC)c(OC)c(OC)c2)cc1O | 10.5% (inactive)
20 | COC(=O)[C@]1(C)CCC[C@]2(C)[C@H]3C[C@@H]4[C@H]5[C@@H]6CC/C(=N\OCC/C(N)=N/O)[C@H]5[C@@]3(CC[C@H]21)CC4(C(C)C)O6 | 53.1% (inactive)

Row | SMILES | growth
21 | CC/C(=C(\c1ccc(Cl)cc1)c1ccc(OCCN2CCCCC2)cc1)c1ccc(O)cc1 | 40.4% (inactive)
22 | CCN(CC)CCOc1ccc(/C(=C(\C)Cc2ccc(OC)cc2)c2ccc(OC(=O)NCc3ccccc3)cc2)cc1 | 76.1% (inactive)
23 | O=[N+]([O-])c1c(O)c(Cl)cc(Cl)c1Cl | 111% (inactive)
24 | C=CC(=O)Nc1cccc(Oc2nccc(Nc3nnc(-c4ccc(Br)cc4)s3)n2)c1 | 102% (inactive)
25 | O=S(=O)(Nc1ccc2ccccc2c1)c1ccc(-c2cnc(C3CC3)o2)cc1 | 1.73% (active)
26 | CCCCCc1ccc(S(=O)(=O)Nc2ccc3nc(N)oc3c2)cc1 | 64.5% (inactive)
27 | C=CCN=c1sc(-c2ccc3ccccc3c2)cn1NC(=O)c1cc2ccc1CCc1ccc(cc1)CC2 | 53.2% (inactive)
28 | c1cc(OCCN2CCCCCC2)ccc1CNc1ccc2nc(CCC3CCCCC3)[nH]c2c1 | 77.3% (inactive)
29 | CC1=C2CC/C(C)=C/CC[C@]3(C)O[C@H]3CC/C(C)=C/[C@H]2OC1 | 110% (inactive)
30 | COc1ccc(C(O)c2cc3c(N)c(C(=O)Nc4cccc5ccccc45)sc3nc2C)cc1 (centres undefined) | 0.772% (active)
31 | CCOc1ncc([N+](=O)[O-])c(OCC)n1 | 124% (inactive)
32 | COc1ccc(C2[C@@H](Cl)C(=O)N2c2cc(OC)c(OC)c(OC)c2)cc1Cl (some centres undefined) | -2.62% (active)
33 | CS(=O)(=O)c1ccc(-c2nc3ccccc3n2CC(=O)N/N=C/c2ccccc2)cc1 | 105% (inactive)
34 | CN1CCN(c2ccc(NC3=CC(=O)c4ncncc4C3=O)cc2)CC1 | -58.6% (active)
35 | Cn1c(=O)[nH]c(=O)c2nc3c(nc21)-c1ccccc1C3=O | 107% (inactive)
36 | COc1ccc(-c2cc(C(=O)N3N=C(c4ccc(N)cc4)CC3c3ccc(Cl)cc3)c3cc(OC)ccc3n2)cc1 (centres undefined) | 42.7% (inactive)
37 | O=c1cc(CP(=O)(O)O)c2cc(O)c(-c3ccccc3)cc2o1 | 108% (inactive)
38 | O=C1c2cccnc2C(=O)c2c1c(C(=O)OCCc1ccccn1)c1ccccn21 | -16.1% (active)
39 | Cc1cc(C(=O)CCCC(=O)c2cc(C)c(O)c(C)c2)cc(C)c1O | 105% (inactive)
